Some test systems named below: SK-MEL-2 melanoma; EKVX NSCLC; SN12C renal; UO-31 renal; TK-10 renal; ACHN renal; CAKI-1 renal; A498 renal; CCRF-CEM leukemia; MOLT-4 leukemia; SR leukemia; RPMI-8226 leukemia; OVCAR-8 ovarian; OVCAR-5 ovarian; OVCAR-4 ovarian; SK-OV-3 ovarian; IGROV1 ovarian; OVCAR-3 ovarian; HS 578T breast; NCI/ADR-RES ovarian.
Common to all, as to test: NCI-60 one-dose screen, 48 h (100 = growth as untreated, 0 = no growth, -100 = all killed)
Conditions in all cases: 10 µM unless noted

This is part of a sample that, as a whole, favours compounds with a hit. Of some 83,000 tested, about 20% had one in any assay.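 Note: values are percent growth. 100 is the growth of untreated cells, values between 100 and 0 indicate rising inhibition; between -100 and 0 indicates cell death.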 Values without a mark were called inactive. The source made the active and inactive calls. The calls were made as follows: active = growth percent below 10; inactive = the rest.

With `CC(C)c1nc(N(C)S(C)(=O)=O)nc(-c2ccc(F)cc2)c1/C=C/C(=O)C[C@@H](O)CC(=O)O`, the growth is 81.1% in the test with SK-MEL-2 melanoma; 107% with EKVX NSCLC; 110% in the test with SN12C renal; 93.1% in the test with UO-31 renal; 88.4% with TK-10 renal; 108% in the test with ACHN renal. Moreover, the growth with CAKI-1 renal is 98.5%; in the test with A498 renal, 106%; in the test on CCRF-CEM leukemia, 102%; in the test on MOLT-4 leukemia, 107%; in the test on SR leukemia, 105%; in the test on RPMI-8226 leukemia, 107%. The growth with OVCAR-8 ovarian was 94.2%; with OVCAR-5 ovarian, 106%; in the test with OVCAR-4 ovarian, 113%; in the test on SK-OV-3 ovarian, 102%; in the test with IGROV1 ovarian, 105%; in the test with OVCAR-3 ovarian, 111%. In addition, the growth was 102% in the test with HS 578T breast and 107% in the test with NCI/ADR-RES ovarian.

Regarding `CCCCCCCCCCCCCC[n+]1ccc2c(C)c3c(c(C)c2c1)c1cc(O)ccc1n3CC`, the growth in the test with SK-MEL-2 melanoma was -81.6% (active); with EKVX NSCLC it was -34.5% (active); with SN12C renal it was -74.9% (active); in the test on UO-31 renal it was -1.41% (active); in the test with TK-10 renal it was -46.6% (active); in the test with ACHN renal, -25.3% (active). The growth in the test on CAKI-1 renal is 31.4%; in the test with A498 renal, -19.8% (active); with CCRF-CEM leukemia, -16% (active); in the test on MOLT-4 leukemia, -44.5% (active); in the test on SR leukemia, -52.5% (active); in the test on RPMI-8226 leukemia, -51.5% (active). Besides, the growth in the test with OVCAR-8 ovarian is -43.4% (active); with OVCAR-5 ovarian, -60.9% (active); in the test on OVCAR-4 ovarian, -59.8% (active); in the test with SK-OV-3 ovarian, -19% (active); with IGROV1 ovarian, -75.6% (active); in the test on OVCAR-3 ovarian, -95.3% (active). Further, the growth is -41.3% (active) in the test with HS 578T breast and 59.9% in the test with NCI/ADR-RES ovarian.

For `O=c1[nH]c(CN2CCN(c3ccccc3)CC2)nc2c(Br)cc(Br)cc12`, the growth in the test on SK-MEL-2 melanoma was 91.2%; with EKVX NSCLC it was 96.3%; with SN12C renal, 110%; in the test with UO-31 renal it was 77.8%; in the test with TK-10 renal it was 120%; in the test on ACHN renal, 101%. In addition, the growth in the test on CAKI-1 renal is 99.7%; with A498 renal it was 121%; with CCRF-CEM leukemia, 88.9%; in the test with MOLT-4 leukemia, 89.6%; with SR leukemia, 3.49% (active); in the test on RPMI-8226 leukemia it was 96.6%. Also, the growth was 104% with OVCAR-8 ovarian; 95.3% with OVCAR-5 ovarian; 105% with OVCAR-4 ovarian; 96.4% in the test with SK-OV-3 ovarian; 29.4% in the test on IGROV1 ovarian; 103% in the test on OVCAR-3 ovarian. Besides, the figures for the growth with HS 578T breast and with NCI/ADR-RES ovarian were 91.7% and 104%, respectively.

For `O=C(c1ccccc1)[C@@H](c1ccccc1)[C@]1(O)C(=O)Nc2ccccc21`, the growth with SK-MEL-2 melanoma is 96.9%; in the test with EKVX NSCLC, 105%; in the test on SN12C renal it was 82.3%; in the test with UO-31 renal, 76.1%; with TK-10 renal, 112%; in the test on ACHN renal, 90.1%. The growth in the test on CAKI-1 renal is 84.6%; with A498 renal, 100%; with CCRF-CEM leukemia, 100%; in the test with MOLT-4 leukemia, 102%; in the test with SR leukemia it was 102%; with RPMI-8226 leukemia, 100%. Further, the growth with OVCAR-8 ovarian was 92.6%; in the test on OVCAR-5 ovarian it was 82.1%; with OVCAR-4 ovarian it was 98.7%; in the test with SK-OV-3 ovarian, 84%; in the test on IGROV1 ovarian, 98.4%; in the test on OVCAR-3 ovarian it was 94.2%. In addition, the growth is 93.3% in the test with HS 578T breast and 102% in the test with NCI/ADR-RES ovarian.

Take `CCOC(=O)c1c(C)c2c(n1Cc1ccccc1)CSc1cc(C#N)c(=O)[nH]c1-2`: the growth in the test on SK-MEL-2 melanoma was 92.2% [100 µM]; with EKVX NSCLC it was 67.1% [100 µM]; in the test on SN12C renal it was 80.6% [100 µM]; with UO-31 renal, 85.6% [100 µM]; with TK-10 renal it was 40.5% [100 µM]; in the test on ACHN renal, 49.3% [100 µM]. Further, the growth in the test on CAKI-1 renal was 58.9% [100 µM]; in the test on A498 renal, 92% [100 µM]; in the test with CCRF-CEM leukemia it was 90.4% [100 µM]; with MOLT-4 leukemia, 118% [100 µM]; in the test with SR leukemia, 54.8% [100 µM]; in the test on RPMI-8226 leukemia, 82.4% [100 µM]. Besides, the growth in the test on OVCAR-8 ovarian is 88% [100 µM]; with OVCAR-5 ovarian it was 120% [100 µM]; in the test on OVCAR-4 ovarian, 98.8% [100 µM]; in the test on SK-OV-3 ovarian it was 98.6% [100 µM]; with IGROV1 ovarian, 95.5% [100 µM]; with OVCAR-3 ovarian, 75.7% [100 µM]. For the same compound, the growth in the test on HS 578T breast was 51.9% [100 µM]; in the test on NCI/ADR-RES ovarian, 58.5% [100 µM].

`O=C(CN1C(=O)c2ccccc2S1(=O)=O)Nc1nc(-c2cc3ccccc3oc2=O)cs1`: the growth with SK-MEL-2 melanoma is 107%; with EKVX NSCLC, 102%; in the test with SN12C renal, 97.2%; with UO-31 renal it was 91%; with TK-10 renal, 137%; in the test with ACHN renal, 103%. For the same compound, the growth in the test on CAKI-1 renal was 100%; in the test on A498 renal, 98%; with CCRF-CEM leukemia, 104%; with MOLT-4 leukemia, 110%; with SR leukemia, 109%; in the test with RPMI-8226 leukemia, 108%. Besides, the growth was 101% in the test on OVCAR-8 ovarian; 106% with OVCAR-5 ovarian; 110% with OVCAR-4 ovarian; 106% with SK-OV-3 ovarian; 99.1% in the test with IGROV1 ovarian; 113% in the test with OVCAR-3 ovarian. Moreover, the growth with HS 578T breast was 96.6%; with NCI/ADR-RES ovarian, 103%.

In the case of `COc1ccccc1-c1nc2ccc3[nH]ncc3c2c2c1CCCC2`, the growth in the test on SK-MEL-2 melanoma is 99%; in the test on EKVX NSCLC, 44.3%; with SN12C renal, 80.5%; in the test with UO-31 renal, 36.3%; in the test with TK-10 renal, 60.4%; in the test on ACHN renal it was 58.2%. Besides, the growth with CAKI-1 renal is 21.8%; in the test with A498 renal, 6.87% (active); in the test with CCRF-CEM leukemia, 66.6%; in the test on MOLT-4 leukemia, 42.6%; in the test on SR leukemia, 29.1%; in the test on RPMI-8226 leukemia, 68.6%. The growth in the test on OVCAR-8 ovarian is 81.2%; in the test on OVCAR-5 ovarian, 103%; with OVCAR-4 ovarian it was 85.6%; in the test with SK-OV-3 ovarian it was 80.5%; in the test on IGROV1 ovarian, 58.9%; in the test with OVCAR-3 ovarian, 114%. Moreover, the growth in the test on HS 578T breast is 44.8%; with NCI/ADR-RES ovarian, 80.6%.

Take `Oc1ccc(C(c2ccc(O)cc2)c2ccc(Cl)cn2)cc1`: the growth is 72.7% in the test with SK-MEL-2 melanoma; 15.8% in the test with EKVX NSCLC; 6.15% (active) in the test on SN12C renal; 64.8% in the test with UO-31 renal; -3.31% (active) in the test on TK-10 renal; 15.7% in the test on ACHN renal. The growth with CAKI-1 renal is 73.5%; in the test on A498 renal it was -1.72% (active); in the test with CCRF-CEM leukemia, 70.2%; in the test with MOLT-4 leukemia, 98.3%; in the test with SR leukemia, 90%; in the test on RPMI-8226 leukemia it was 98.2%. The growth in the test with OVCAR-8 ovarian was -11.1% (active); in the test with OVCAR-5 ovarian it was 72.7%; with OVCAR-4 ovarian, -14.8% (active); in the test with SK-OV-3 ovarian it was 86.8%; with IGROV1 ovarian, 28.9%; in the test with OVCAR-3 ovarian, -34.5% (active). In addition, the growth was -29.9% (active) in the test with HS 578T breast and -36.1% (active) with NCI/ADR-RES ovarian.

For the origin of these results see PubChem BioAssay (NCI).
